# Source: PubChem BioAssay (Broad Institute)
# ERp5 inh – blocks human ERp5 reductase activity on insulin; ERp5 insulin aggregation, absorbance 650 nm, 90 min; inhibition, % at 9.99 µM; actives 0.05% (n = 350,000); AID 651711;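 active = mean replicate inhibition above about 25%, with every replicate also reaching it, limit read from the data, passing the limit was not always enough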
# Target sequence (Q15084 whole entry, looked up): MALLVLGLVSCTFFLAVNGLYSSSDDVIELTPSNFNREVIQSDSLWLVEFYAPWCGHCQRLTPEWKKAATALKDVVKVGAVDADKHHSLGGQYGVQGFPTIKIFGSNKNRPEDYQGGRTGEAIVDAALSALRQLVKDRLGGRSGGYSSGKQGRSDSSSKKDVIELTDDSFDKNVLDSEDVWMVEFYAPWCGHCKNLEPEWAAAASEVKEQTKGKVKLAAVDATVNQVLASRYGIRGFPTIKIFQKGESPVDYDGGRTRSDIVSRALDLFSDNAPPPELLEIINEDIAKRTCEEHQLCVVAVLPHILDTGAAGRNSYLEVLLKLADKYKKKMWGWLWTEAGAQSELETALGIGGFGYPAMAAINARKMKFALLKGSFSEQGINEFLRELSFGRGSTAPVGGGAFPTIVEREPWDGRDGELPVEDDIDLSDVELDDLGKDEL
# AF4-AF9 inh – inhibitors of human MLL-AF4/AF9 interaction. actives 0.47% (n = 350,000). inhibition, % at 10 µM. AlphaScreen, biotin-AF4 peptide binding to FLAG-AF9. P42568. AID 651704;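 active = every replicate reaching a set inhibition limit, whatever the replicate mean, cut at about 25% in these data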
# ERAP1 HTS inh – ERAP1 (human) enzyme inhibition. Q9NZ08. recombinant ERAP1, Leu-AMC fluorescence, 60 min. inhibition, % at 10.7 µM. actives 0.15% (n = 340,000). AID 652197;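 active = mean replicate inhibition of at least 30%, or all replicates individually reaching that 30% level; inactive = mean below 30% and not every replicate reaching it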
# PDI turbidity – PDI (human) enzyme inhibition; actives 0.052% (n = 350,000); PDI insulin aggregation turbidity, A650, 90 min; inhibition, % at 10 µM; P07237; AID 588391;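 active = mean inhibition across replicates of 30% or more, whatever share of single replicates reach that level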
# DENV2 CPE – DENV2-induced cell death inhibition; DENV2-infected cells, cytopathic effect rescue, plate reader; CPE inhibition, % at 9.99 µM; actives 1.7% (n = 350,000); AID 651640; in the data active = CPE inhibition above about 20%, passing the limit was not always enough; tested in BHK-21 cells
# Numbers stand for hits; 0 = inactive; ? = inconclusive; - = not tested or not shown; ! = a repeat was not active. A selection: hits, their analogues and other compounds. The true share with any hit is near 1.8%.
SMILES,ERp5 inh,AF4-AF9 inh,ERAP1 HTS inh,PDI turbidity,DENV2 CPE
O=C(Nc1ccncc1)c1ccc2c(c1)S(=O)(=O)c1ccccc1C2=O,0,0,-,0,53
O=C(Nc1nc2ccccc2s1)c1ccc([N+](=O)[O-])o1,0,0,0,0,0
O=C(CN1C(=O)C(=O)N(Cc2ccccc2)C1=O)Nc1cc(Cl)cc(Cl)c1,0,0,-,0,-
COc1ccc(S(=O)(=O)Nc2ccc3c(c2)C(=O)N([C@@H](C)CO)C[C@H](C)[C@@H](CN(C)C(=O)Cc2ccccc2)OCCCC[C@@H](C)O3)cc1,0,0,0,-,26
Cc1cc(C)cc(N2C(=O)CS(=O)(=O)C2c2cccc([N+](=O)[O-])c2)c1 (configuration not stated),0,0,0,-,0
O=C(Nc1ccccc1)C1=C[C@@H](c2ccc(C(F)(F)F)cc2)C[C@@H](OCCCCO)O1,0,0,0,0,46!
CCCNC(=O)N1[C@@H]2c3ccc(-c4ccccc4OC)c(=O)n3C[C@H]1[C@H](CO)[C@H]2C(=O)NCC,0,0,0,-,0
CN1CCCC1CCNc1ccc2sc3ccccc3c(=O)c2c1 (configuration not stated),0,26.3,-,0,27.4
Cc1ccc(NC(=O)c2scc3c2CCCC3)cc1,0,0,0,0,0
Cc1c(Cl)cccc1NC(=O)C1CC(=O)N(C2CCCC2)C1 (configuration not stated),0,0,0,0,0
COc1ccc(NC(=O)Nc2cccc3c2O[C@H](CN(C)S(=O)(=O)c2ccccc2)[C@H](C)CN([C@@H](C)CO)C3=O)cc1,0,0,0,-,80
C[C@H](CO)N1C[C@H](C)[C@H](CN(C)C)Oc2ncc(-c3cccnc3)cc2C1=O,0,0,0,-,0
O=C1CCCCCCC(=O)[C@H](O)C[C@H](c2ccccc2)O1,0,0,0,-,49.7
C[C@@H]1CCCCO[C@@H](CN(C)C(=O)c2ccccc2)[C@H](C)CN([C@@H](C)CO)C(=O)c2cc(NC(=O)Nc3ccc(C(F)(F)F)cc3)ccc2O1,0,0,0,-,0
CCc1nc2ccc(C(=O)NCCNC(C)=O)cn2c1N(CC)CCOC,0,46.0,0,0,0
C/C=C/c1cnc2c(c1)C(=O)N([C@@H](C)CO)C[C@H](C)[C@H](CN(C)Cc1cncnc1)O2,0,0,0,-,37
C[C@H](CO)N1C[C@H](C)[C@@H](CN(C)Cc2ccc(F)cc2)Oc2ncc(C#CCN(C)C)cc2C1=O,0,0,0,-,20.7
COc1ccc(CN(C)C[C@H]2Oc3ccc(NS(=O)(=O)c4ccc(Cl)cc4)cc3CC(=O)N([C@@H](C)CO)C[C@@H]2C)cc1,0,0,0,-,25
CC1CCC(CN2C(Nc3ccccc3)=NC[C@@H]2C)CC1 (some centres not stated),0,0,0,0,40
C[C@@H](O)C#Cc1ccc([C@@H]2[C@H](CO)N3CCCCN(C(=O)c4ccncc4)C[C@@H]23)cc1,0,0,0,-,0
CC(C)N(Cc1ccccc1)C(=O)COC(=O)C1CCN(c2ccc(C(F)(F)F)cn2)CC1,0,0,0,0,?
CC(=O)Nc1ccc2c(c1)C(=O)N(C)[C@@H]1CC[C@H](CC(=O)NC3CCCCC3)O[C@@H]1CO2,-,-,-,-,0
COC1=CC(=O)OC(c2cccc(Cl)c2)C1 (configuration not stated),0,-,0,-,0
C[C@H]1CN([C@@H](C)CO)C(=O)Cc2cc(NS(=O)(=O)c3cccs3)ccc2O[C@H]1CN(C)Cc1ccc2c(c1)OCO2,0,0,0,-,104
O=C(C[C@@H]1C=C[C@H](NC(=O)c2ccncc2)[C@H](CO)O1)Nc1ccccc1,0,0,0,-,0
C[C@@H]1CN([C@@H](C)CO)S(=O)(=O)c2ccc(C#CC3CCCCC3)cc2O[C@@H]1CN(C)C,0,0,0,-,?
C[C@@H]1CN([C@H](C)CO)C(=O)Cc2cc(NC(=O)C3CC3)ccc2O[C@@H]1CN(C)Cc1ccncc1,0,0,0,-,21
CC1CCC(C(C)C)C(OCC(O)C[N+]2(C)CCCCC2)C1 (configuration not stated),0,0,103,0,0
CC1Oc2ccccc2N(CC(=O)N2CCCCC2)C1=O (configuration not stated),0,30,0,0,0
